The results in this text go back to PubChem BioAssay AID504847 (National Center for Advancing Translational Sciences (NCATS), 2011).

The campaign covered roughly 400,000 compounds. About 3,700 (0.93%) were called active. Not shown: some 3% with an inconclusive outcome. Only a selection was taken, and actives are over-represented in it overall. Values without a mark were called inactive. Calls follow the shape of the dose curve; as a rule, active = well fitted inhibition curve with a large enough effect; inconclusive = small, poorly fitted or top-dose-only effect, or another doubt; inactive = no such curve, though single readings can be large or run the other way.
% is scaled to controls: 0 for no effect and ±100 for the full control effect; potency is read from the fitted curve at half-maximal effect.

For the assay, the target named is Vitamin D3 receptor (Homo sapiens) (UniProt P11473). Put plainly: Inhibitors of the vitamin D receptor (VDR): qHTS. The conditions noted are these: VDR-SRC2-3 peptide fluorescence polarization, 2 h; max response, negative = inhibition: active compounds read low. The procedure, abridged: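 Signal is fluorescence polarization, reporting how far test compounds block the interaction of VDR with the SRC2-3 coregulator peptide after a 2 h room-temperature incubation.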
Chain of Vitamin D3 receptor (Homo sapiens) (P11473 whole entry, looked up): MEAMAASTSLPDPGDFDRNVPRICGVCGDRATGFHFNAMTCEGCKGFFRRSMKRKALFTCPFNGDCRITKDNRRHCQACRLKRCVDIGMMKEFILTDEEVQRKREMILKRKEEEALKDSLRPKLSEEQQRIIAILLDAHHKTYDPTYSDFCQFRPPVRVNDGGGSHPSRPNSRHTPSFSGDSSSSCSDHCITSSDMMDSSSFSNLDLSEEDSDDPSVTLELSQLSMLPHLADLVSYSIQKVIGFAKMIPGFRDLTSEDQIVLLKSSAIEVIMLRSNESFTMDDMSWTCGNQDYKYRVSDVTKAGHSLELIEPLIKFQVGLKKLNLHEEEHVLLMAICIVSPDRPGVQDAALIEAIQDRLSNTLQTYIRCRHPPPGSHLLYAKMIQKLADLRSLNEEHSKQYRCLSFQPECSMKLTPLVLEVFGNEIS
For orientation: In qHTS, concentration-response curves come from the screen itself.
On to `CC(=O)OCC(=O)[C@@]1(O)CCC2C3CCC4=CC(=O)CC[C@]4(C)C3C(=O)C[C@]21C` (stereo not given in full), for which the max response, negative = inhibition was -10.5%. Still for that read-out and setting: as for `O=C(Cn1cnc2c(OCc3ccccc3)ncnc21)NCCCn1ccnc1`, the figure is 6.56%. On to `O=C(CCN1CCc2ccccc2C(O)(c2ccccc2)C1)c1ccc2c(c1)OCCO2` (stereo not given), for which the Potency was 35.5 µM (active). For the compound `c1ccc(Cn2nnc3c(N4CCCCC4)ncnc32)cc1`, the max response, negative = inhibition was 7.87%.

Consider `COC(=O)c1ccc(-c2nc3cc(NC(C)=O)ccc3o2)cc1`, for which the max response, negative = inhibition is -22.5%. Still for that read-out and setting: the same measure for H-EHIPA-OH: 2.51%; for `COc1cccc(C(=O)CC(=O)C(=O)Nc2ccc([N+](=O)[O-])cc2C)c1`: -6.66%. Consider `CC(C)c1ccc(NC(=S)NNc2ccc(Cl)c(C(=O)O)c2)cc1`, for which the Potency is 39.8 µM (active).

With `Cc1ccc(O)c(NC(=O)CCS(=O)(=O)c2nc(-c3ccc4c(c3)OCO4)cc(C(F)(F)F)n2)c1`, the Potency was 50.1 µM (active). In the case of `FCOC(C(F)(F)F)C(F)(F)F`, the max response, negative = inhibition was 1.95%. As for `CCn1c(SC)nc(O)c(C(c2ccc(OC)c(O)c2)c2c(O)nc(SC)n(CC)c2=O)c1=O`, the Potency was 35.5 µM (active).

Take `Cc1ccc(NC(=O)C(=O)NCC(c2cccnc2)N2CCOCC2)cc1` (stereo not given): the max response, negative = inhibition was 7.68%. Take `COc1ccc(C(=O)NC(C)CCc2ccccc2)c(OC)c1` (stereo not given): the max response, negative = inhibition was -15.7%.

Take `CC1CCN(C(=S)c2ccc(-c3ccc(Cl)cc3Cl)o2)CC1`: the Potency is 79.4 µM (active). For `COc1ccc(Cl)cc1NC(=O)CSc1nc(=O)[nH]c2c1CCCC2`, the max response, negative = inhibition is -3.46%.

As to `Cc1ccc(S(=O)(=O)N2CCOCC2)cc1C(=O)Nc1ccccc1N1CCCC1`, the max response, negative = inhibition was -16.8%. Turning to `O=C(Nc1cc(C(=O)Nc2ccc(S(=O)(=O)O)cc2)cc(C(=O)Nc2ccc(S(=O)(=O)O)cc2)c1)Nc1cc(C(=O)Nc2ccc(S(=O)(=O)O)cc2)cc(C(=O)Nc2ccc(S(=O)(=O)O)cc2)c1`, the max response, negative = inhibition is 4.66%. Still for that read-out and setting: the same measure for `CC1=C(c2ccc(F)cc2)S(=O)(=O)N=C1N1CCC(C(=O)NCCc2ccccc2C)CC1`: 9.29%; for `CC(=O)/C(C)=N\O`: -2.4%; for `OC[C@@H]1O[C@H](n2cnc3c(SCc4ccccc4)ncnc32)[C@H](O)[C@H]1O`: -14.3%. As for `O=C(Cn1nc(CNc2ccc(Cl)cc2)[n+]2c1CCCCC2)c1ccc(Cl)cc1`, the Potency is 79.4 µM (active). As to `Cc1ccc(Cn2c(C)nc3c(c2=O)c2nc4ccccc4nc2n3Cc2ccco2)cc1`, the Potency was 56.2 µM (active).

In the case of `CN1CCN(C(=O)c2ccc(-c3ccc(Br)cc3)o2)CC1`, the max response, negative = inhibition is -9.02%.

Regarding `CCCCC(=O)Nc1c2c(nn1-c1ccc([N+](=O)[O-])cc1)CS(=O)(=O)C2`, the max response, negative = inhibition was -18.5%.

On to `O=C(c1cccc(F)c1)N1CCC2(CCCN(Cc3ccncc3)C2)CC1`, for which the max response, negative = inhibition was -10.4%.

As for `Cc1ccc(C(=O)Nc2ccc3[nH]c(=O)c(=O)[nH]c3c2)cc1`, the max response, negative = inhibition is -3.19%. Still for that read-out and setting: the same measure for `CC(=O)c1cccc(NC(=O)c2cc(C)nn2-c2ccccc2)c1`: -12.6%. Take `Cc1nc(-c2ccccc2)sc1C(=O)/C=C/c1ccccc1`: the Potency is 79.4 µM (active). Turning to `NS(=O)(=O)c1ccc(NC2=CC(c3ccc(F)cc3)N(c3ccc(S(N)(=O)=O)cc3)C2=O)cc1` (stereo not given), the max response, negative = inhibition is 21.6%. On the same count and under the same terms, as for `CC(CNC(=O)Cn1cnc2c(OCc3ccccc3)ncnc21)c1ccccc1` (stereo not given), the figure is -7.14%; as for `Cc1sc2ncn(CC(=O)N3CCN(c4ccc(F)cc4)CC3)c(=O)c2c1S(=O)(=O)N1CCN(c2ncccn2)CC1`, -10.1%; as for `CC1CCc2noc(NC(=O)c3ccc([N+](=O)[O-])cc3)c2C1` (stereo not given), 20%. Same read-out and setting: the same measure for `CCn1cc(C(=O)NCC2COc3ccccc3O2)c2cc(OC)c(OC)cc2c1=O` (stereo not given): -12.1%. Still for that read-out and setting: the same measure for `N#Cc1ccccc1Cn1cnc2nc3c(cc2c1=O)CCCC3`: -2.58%.

With `O=C(NCC1COc2ccccc2O1)C1(c2ccccc2)CCCC1` (stereo not given), the max response, negative = inhibition was -20%. As to `CCCCCn1c(CCCNC(=O)c2ccccc2OC)nc2ccccc21`, the max response, negative = inhibition was 10.5%. Regarding `CCOc1ccc(NC(=O)c2ncoc2-c2ccco2)cc1`, the max response, negative = inhibition is 3.68%. On to `COc1cc(/C=N/O)cc(Br)c1OCc1cccc(Cl)c1`, for which the max response, negative = inhibition was 4.44%. Same read-out and setting: as for `CCOc1ccc(C(=O)N2CCN(CCc3ccccn3)CC2)cc1`, the figure is -7.3%. As for `COc1ccc(C2(C#N)CCC(C(=O)O)CC2)cc1OC1CCCC1` (stereo not given), the max response, negative = inhibition was 5.35%. Still for that read-out and setting: as for `CN(C)S(=O)(=O)N1CCN(c2ccc([N+](=O)[O-])cc2)CC1`, the figure is -2.16%. The same measure, in the same setting: as for `COc1cc(C(=O)Nc2ccc(-n3c(C)nc4ccccc4c3=O)cc2)cc(OC)c1OC`, the figure is -3.22%. As for `CC(=NNC(=O)c1ccc2nc[nH]c2c1)c1ccc(Br)cc1`, the max response, negative = inhibition is -21.3%. In the case of `CC(=O)N(c1ccc2oc(=O)sc2c1)S(=O)(=O)c1ccc(C)cc1`, the Potency was 70.8 µM (active).

For `Cc1ccc(-n2c(N)c(C(=O)N3CCOCC3)sc2=S)c(C)c1`, the Potency was 79.4 µM (active). With `O=C(CSc1nc(-c2ccccc2)cs1)Nc1cccc([N+](=O)[O-])c1`, the max response, negative = inhibition is -15.3%. On the same count and under the same terms, the same measure for `Cc1cc(NC(=O)CSc2ncc(C(=O)Nc3ccc(Cl)cc3)c(=O)n2C)no1`: 4.19%. `COCCNC(=O)c1ccc2c(c1)N(Cc1cccc(Cl)c1)C(=O)c1ccccc1S2(=O)=O`: the max response, negative = inhibition was 5.24%. Still for that read-out and setting: the same measure for `COC(=O)c1c(C)oc2ccc(N(C(=O)Oc3ccccc3)S(=O)(=O)c3ccccc3)cc12`: 2.55%. Same read-out and setting: as for `CC1(C)OC2CC(=O)OC[C@@]23C1CC(=O)[C@]1(C)C3CC[C@@]2(C)C(c3ccoc3)OC(=O)C3O[C@@]321` (stereo not given in full), the figure is 3.74%. `CCCCN1C(=O)/C(=C(/C#N)C(N)=O)c2ccccc21`: the Potency was 50.1 µM (active).

As for `O=C(c1ccco1)N1CCC[C@@]2(CCN(c3ccccc3)C2)C1`, the Potency was 44.7 µM (active). In the case of `CCc1ccc(NC(=O)C2CCCN2S(=O)(=O)c2ccc3nc(-c4ccccc4)[nH]c3c2)cc1` (stereo not given), the max response, negative = inhibition is 14.5%. The same measure, in the same setting: as for `CCc1ccc(NC(=O)c2cc(S(=O)(=O)N3CCCC(C)C3)cn2C)cc1` (stereo not given), the figure is 9.47%; as for `Nc1ncnc2c1c(I)cn2[C@@H]1C[C@H](N)[C@@H](O)[C@H]1O`, -8.19%. As for `Cc1ccc2ccc3c(c2n1)NS(=O)(=O)c1ccccc1-3`, the max response, negative = inhibition is -4.3%. For `CCN1/C(=C/C(=S)Nc2ccccc2)Sc2ccccc21`, the Potency was 70.8 µM (active).

Take `O=C(Nc1ccc2ccccc2c1[N+](=O)[O-])c1ccccc1`: the max response, negative = inhibition is -2.31%. In the case of `COc1ccc2c(c1)C(=C(C#N)C#N)C(=O)N2CCc1ccccc1`, the Potency was 50.1 µM (active).

As to `CCOc1ccc(NC(=O)Cn2c(C)ccc(C#N)c2=O)cc1`, the max response, negative = inhibition was -0.0869%.
